# Hits are enriched below; roughly 3.2% of the tested compounds scored in any of these assays.
# LASV entry inh = Lassa virus entry inhibition | 1.2% of 300,000 active | Potency, µM (highest dose often 37.9 µM), most hits filed as inhibitors | Lassa virus pseudotype entry inhibition, cell reporter; calls by dose curve; tested in HEK293 cells; further: nearly all actives have a fitted effect of over 50% in size
# Vaccinia Venus = inhibitors of vaccinia virus (Venus reporter); Vaccinia virus Venus reporter expression, fluorescence; Potency, µM (series often up to 36.5 µM), most hits filed as inhibitors; 0.46% of 330,000 active; AID 720580; calls by dose curve; tested in A549 cells; further: nearly all actives have a fitted effect of over 30% in size
# Vaccinia mCherry = inhibitors of vaccinia virus infection (mCherry reporter signal) | 0.63% of 310,000 active | Vaccinia virus mCherry reporter infection, fluorescence | Potency, µM (top dose mostly 36.5 µM), hits mostly inhibitors; calls by dose curve; tested in A549 cells; further: nearly all actives have a fitted effect of over 35% in size
# Marburg entry inh = Marburg virus entry inhibition; AID 540276; Potency, µM (doses to about 37.8 µM), usual class: inhibitors; 1.8% of 300,000 active; Marburg virus pseudotyped entry inhibition, cell reporter; calls by dose curve; tested in HEK293 cells
# FMDV inh = antivirals against foot and mouth disease virus; 1.2% of 410,000 active; FMDV antiviral cell-based qHTS; Potency, µM (titrated, usually from 57.9 µM), actives largely listed as inhibitors; AID 1159524; calls by dose curve; tested in HEK293T cells; further: read-out not given here; nearly all actives have a fitted effect of over 45% in size
# Hits are given with their value; i = inactive; ? = inconclusive; nt = no result given; ! = not confirmed by another sample.
SMILES,LASV entry inh,Vaccinia Venus,Vaccinia mCherry,Marburg entry inh,FMDV inh
CCc1nc(CN2CCOc3ccc(C(O)C4CCCCC4)cc3C2)c(C)[nH]1 (stereo not given),nt,i,i,nt,i
CC(=O)Nc1ccc(S(=O)(=O)NCCC(=O)N2CCN(C(c3ccccc3)c3ccccc3)CC2)cc1,0.32µM,i,i,i,?
O=C(NN=Cc1ccc(N(CCCl)CCCl)cc1)c1cccnc1,?,i,i,5.6µM,i
COc1ccc(OC)c(C(c2nnnn2C2CCCC2)N2CCN(c3ccccc3)CC2)c1 (stereo not given),?,i,nt,10µM,i
Cc1ccc(C(=O)N(Cc2cc3cc4c(cc3nc2N2CCOCC2)CCC4)CC2CCCO2)s1 (stereo not given),nt,i,i,nt,i
C/C(=N\NC(=O)c1c(Cl)cnn1C)c1ccc(NC(=O)c2ccc(Br)o2)cc1,i,i,i,i,i
O=C(NCC(c1ccccc1)c1ccccc1)c1nn(-c2ccccc2F)nc1CO,?,i,i,i,10µM
COc1cc(OC)c2c(-c3ccccc3)cc(=O)oc2c1C(CCN1CCCCC1)c1ccc(N(C)C)cc1 (stereo not given),nt,?,?,nt,i
CCC(=O)Nc1cc2nn(-c3ccc(OC)cc3)nc2cc1C,i,i,i,?,nt
CS(=O)(=O)c1ncc(Cl)c(C(=O)Nc2ccc(OC(F)F)cc2)n1,?,?,?,?,20µM
COc1ccc(NC(=O)c2ccc(Cl)nc2)cc1S(=O)(=O)N1CCOCC1,nt,nt,nt,nt,i
COc1ccc(-c2cc(-c3cccs3)nc3sc(C#N)c(N)c23)cc1,i,i,i,?,i
COc1ccccc1N1CCN(c2nc(CNC(=O)c3sc(C)nc3C)nc3ccccc23)CC1,nt,i,i,nt,?
COc1ccc(C(=O)Nc2nc3ccccc3s2)c(OC)c1,?,i,i,?,0.126µM
CC(NC(=S)Nc1cccc(C(F)(F)F)c1)C(C)(C)C (stereo not given),10µM,i,i,?,?
O=C(Nc1cccc(-c2nc3ccccc3o2)c1)C(F)(F)F,i,i,?,nt,32µM
CCc1ccc(NC(=O)c2nc(SCc3ccccc3F)ncc2Cl)cc1,nt,i,i,nt,nt
Cc1ccc(Cl)cc1NC(=O)Cn1c(=O)n(CCCS(=O)(=O)C2CCCCC2)c(=O)c2ccccc21,i,i,i,?,i
CCN1/C(=C/C=C/C=C/C=C/c2sc3ccccc3[n+]2CC)Sc2ccccc21,nt,nt,nt,nt,10µM
CCOc1c2c(c(-c3ccc4c(c3)OCO4)c3cc(OC)c(OC)cc13)C(=O)OC2,nt,4µM,?,nt,nt
CCOc1ccc(NC(=O)c2ccc(NS(=O)(=O)c3cccs3)cc2)cc1,i,i,i,i,i
CC1CCC(C(C)C)C(OC(=O)Cn2c(COc3ccccc3)[n+](C)c3ccccc32)C1 (stereo not given),?,?,?,?,28µM
Cc1ccc(N=C2NC(=O)/C(=C/c3cccn3C)S2)cc1C,?,i,i,?,i
CCN1CCN(C(=O)c2cc3c(s2)-c2ccccc2S(=O)(=O)C3)CC1,nt,i,i,nt,i
Cc1cccc(Nc2nc(-c3ccc(F)cc3)cs2)n1,13µM,i,i,?,i
SMILES,LASV entry inh,Vaccinia Venus,Vaccinia mCherry,Marburg entry inh,FMDV inh
CCC1=C([N+](=O)[O-])C(c2ccc3c(c2)OCO3)NC(=O)N1 (stereo not given),i,i,i,i,i
CCOc1ccc(Nc2cc(C)nc3c(C)cccc23)cc1,i,i,i,0.89µM,i
CC1CC(C)C(=O)C(C(CC2CC(=O)NC(=O)C2)OC(=O)CC(=O)c2ccccc2)C1 (stereo not given),?,1.8µM,4µM,?,i
CCOc1cc2c(C#N)c(N(CC)CC)nc(N)c2c(N)n1,nt,?,?,nt,i
Cc1cc(Nc2ccc(C)c(C)c2)c2ccccc2n1,i,i,?,3.2µM,i
CCOc1cc(CN2CCN(c3cccc(C(F)(F)F)c3)CC2)ccc1O,i,nt,nt,16.4µM,i
Cc1nc(N/N=C\c2ccc3c(c2)OCO3)sc1C,i,?,15.8µM,i,i
CCCc1nc2cccnc2n1C1CCN(C(=O)CC2NC(=O)c3ccccc32)CC1 (stereo not given),nt,i,i,nt,i
CC(C)CCNC(=O)c1cccc(Nc2nc3ccccc3n3nnnc23)c1,i,?,?,i,i
O=C(c1cc(-c2ccncc2)nc2ccccc12)N1CCN(c2ncccn2)CC1,i,i,i,1.1µM,i
COc1ccc(CCN(C)Cc2ccc(OC)c(OCc3ccccc3)c2)cc1OC,i,nt,nt,18µM,i
O=C(Nc1ccc2c(c1)OCO2)c1cc(-c2ccc(O)cc2)on1,i,i,i,7.9µM,i
Clc1ccc(-c2csc3ncnc(Sc4nnnn4-c4ccccc4)c23)cc1,nt,?,10µM,nt,nt
C[C@@H]1CC=C[C@H]2[C@H]1C(=O)N(Cc1ccccc1)[C@H]2c1ccc2ccccc2c1Br,nt,?,i,nt,17.8µM
O=C1CCCN1CCCN1CC(C(=O)N(CCO)Cc2ccccc2)CCC1=O (stereo not given),i,i,i,i,i
O=C(Nc1sc2c(c1C(=O)O)CCCC2)c1ccc(F)cc1,?,i,i,2.5µM,i
COc1ccccc1/C=N/NC(=S)Nc1cccnc1,i,i,i,i,i
CCN1C/C(=C\c2cccc([N+](=O)[O-])c2)C(=O)/C(=C/c2cccc([N+](=O)[O-])c2)C1,2.5µM,i,i,?,1.1µM
CN(C)CC[C@@H](c1ccc(Br)cc1)c1ccccn1,?,i,i,8.9µM!,i
CSc1nnc(CCNC(=O)c2ccccc2C(F)(F)F)n1-c1ccc(F)cc1,nt,i,i,nt,i
Fc1ccccc1CSc1ncnc2c1ncn2C1CCCO1 (stereo not given),?,i,?,0.89µM,i
Cc1cc(NC(=O)c2ccc(-c3ccccc3[N+](=O)[O-])o2)no1,nt,nt,nt,nt,i
COc1cc(CNCc2cccs2)ccc1OCc1ccccc1,i,i,?,i,nt
CC1(c2cc(F)ccc2F)NC(=O)N(CC(=O)Nc2cccc(S(=O)(=O)N3CCCC3)c2)C1=O (stereo not given),nt,nt,nt,nt,i
COc1ccc(-c2cc(C(=O)Nc3cccc(O)c3)no2)cc1,nt,nt,nt,nt,20µM
SMILES,LASV entry inh,Vaccinia Venus,Vaccinia mCherry,Marburg entry inh,FMDV inh
O=C(CN1CCOCC1)NN=Cc1ccc([N+](=O)[O-])o1,nt,i,i,nt,i
CCC(/C=C1\Sc2ccc(OC)cc2N1CCO)=C\c1sc2ccc(OC)cc2[n+]1CCO,?,i,i,?,17.8µM
CC1(C)CC(=O)C2=C(C1)O[C@@]1(CCCCN3C(=O)c4ccccc4C3=O)Cc3c(ccc4ccccc34)[C@H]2O1,nt,nt,nt,i,nt
CN(C)CCC=C1c2ccccc2CCc2ccccc21,9.2µM,i,?,11.6µM!,?
CC(=O)c1cccc(-c2csc3ncnc(Sc4nnnn4C)c23)c1,nt,nt,nt,nt,35µM
Cc1[nH]c(-c2ccc(F)cc2)cc1C(=O)N1CCN(c2ccccc2F)CC1,?,?,?,i,i
C=C1CC2(OC1=O)c1ccccc1CCc1ccccc12,20µM,14µM,?,?,22µM
NC(=S)N/N=C/c1ccc(-c2cc(Cl)ccc2Cl)o1,?,3.2µM,3.2µM,?,i
COC(=O)[C@](NC(C)=O)(Nc1nc2ccc(S(C)(=O)=O)cc2s1)C(F)(F)F,nt,nt,nt,i,nt
Cc1cccn2c(=O)c3cc(C(=O)NCc4ccccc4)c(=N)n(CCCN4CCOCC4)c3nc12,nt,nt,nt,nt,i

# High-throughput results (PubChem BioAssay)
